Reference: PubChem BioAssay AID1159580 (chemical genetic matrix, 2015)
The whole screen tested about 5,500 compounds, of which about 2,000 (36%) were called active. Inconclusive results (about 18%) are left out. Cut-off read from the data, not from the text of the source: active = normalized growth mostly below about 0.91 (no sharp cut-off); inconclusive = no clear call, values can overlap the other calls; inactive = mostly above about 0.92. The list shows a part of the results.

Assay: chemical genetic growth profiling, strain panel (AID 1159580);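 note: tested at 20 µM; growth read once vehicle control cultures reached saturation at 30 °C; 1 = growth at the plate median or of vehicle wells; lower values mean less growth of the strain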
Conditions: growth OD

Measured: normalized growth

c1cncc(C2CCCCN2)c1 (configuration not stated)
inactive: S. cerevisiae deletion strains, locus YJR066W, strain TOR1, active compounds read low 0.974 | S. cerevisiae deletion strains, locus YJR075W, strain HOC1, active compounds read low 1.03 | S. cerevisiae deletion strains, locus YKL009W, strain mrt4, active compounds read low 0.992 | S. cerevisiae deletion strains, locus YKL068W, active compounds read low 1 | S. cerevisiae deletion strains, locus YKL085W, strain MDH1 (second series), active compounds read low 0.998 | S. cerevisiae deletion strains, locus YKL085W, strain MDH1, active compounds read low 0.998 | S. cerevisiae deletion strains, locus YKL160W, strain elf1, active compounds read low 0.992 | S. cerevisiae deletion strains, locus YKL190W, strain CNB1, active compounds read low 0.99 | S. cerevisiae deletion strains, locus YKR001C, strain vps1, active compounds read low 0.986 | S. cerevisiae deletion strains, locus YKR026C, strain gcn3, active compounds read low 0.996 | S. cerevisiae deletion strains, locus YKR091W, strain srl3, active compounds read low 0.988 | S. cerevisiae deletion strains, locus YLL001W, strain dnm1, active compounds read low 0.993 | S. cerevisiae deletion strains, locus YLL026W, active compounds read low 0.996 | S. cerevisiae deletion strains, locus YLL041C, strain sdh2, active compounds read low 0.991 | S. cerevisiae deletion strains, locus YLR027C, strain aat2, active compounds read low 0.999 | S. cerevisiae deletion strains, locus YLR039C, strain RIC1, active compounds read low 1.07 | S. cerevisiae deletion strains, locus YLR058C, strain SHM2, active compounds read low 1.01 | S. cerevisiae deletion strains, locus YLR102C, strain apc9, active compounds read low 1 | S. cerevisiae deletion strains, locus YLR113W, strain HOG1, active compounds read low 0.997 | S. cerevisiae deletion strains, locus YLR221C, strain rsa3, active compounds read low 0.991 | S. cerevisiae deletion strains, locus YLR258W, strain gsy2, active compounds read low 1.02 | S. cerevisiae deletion strains, locus YLR262C, strain YPT6 (second series), active compounds read low 0.986 | S. cerevisiae deletion strains, locus YLR262C, strain YPT6, active compounds read low 1.06 | S. cerevisiae deletion strains, locus YLR268W, strain sec22, active compounds read low 0.968 | S. cerevisiae deletion strains, locus YLR320W, strain mms22, active compounds read low 0.981 | S. cerevisiae deletion strains, locus YLR330W, strain CHS5, active compounds read low 1.03 | S. cerevisiae deletion strains, locus YLR342W, strain FKS1 (second series), active compounds read low 1.02 | S. cerevisiae deletion strains, locus YLR342W, strain FKS1, active compounds read low 0.986 | S. cerevisiae deletion strains, locus YLR357W, strain rsc2, active compounds read low 0.959 | S. cerevisiae deletion strains, locus YLR370C, strain arc18, active compounds read low 0.988 | S. cerevisiae deletion strains, locus YLR371W, strain rom2, active compounds read low 0.985 | S. cerevisiae deletion strains, locus YLR384C, strain iki3, active compounds read low 0.98 | S. cerevisiae deletion strains, locus YLR418C, strain cdc73, active compounds read low 0.995 | S. cerevisiae deletion strains, locus YML016C, strain PPZ1, active compounds read low 1.02 | S. cerevisiae deletion strains, locus YML032C, strain rad52, active compounds read low 1.01 | S. cerevisiae deletion strains, locus YML120C, strain ndi1, active compounds read low 0.998 | S. cerevisiae deletion strains, locus YML124C, strain tub3, active compounds read low 0.998 | S. cerevisiae deletion strains, locus YMR058W, strain fet3, active compounds read low 0.993 | S. cerevisiae deletion strains, locus YMR078C, strain ctf18, active compounds read low 0.999 | S. cerevisiae deletion strains, locus YMR125W, strain sto1, active compounds read low 0.981 | S. cerevisiae deletion strains, locus YMR129W, active compounds read low 0.99 | S. cerevisiae deletion strains, locus YMR205C, strain PFK2, active compounds read low 1.02 | S. cerevisiae deletion strains, locus YMR223W, strain ubp8, active compounds read low 1.01 | S. cerevisiae deletion strains, locus YMR231W, strain pep5, active compounds read low 0.981 | S. cerevisiae deletion strains, locus YMR307W, strain GAS1, active compounds read low 1.11 | S. cerevisiae deletion strains, locus YNL067W, strain RPL9B, active compounds read low 1.01 | S. cerevisiae deletion strains, locus YNL071W, strain lat1, active compounds read low 0.998 | S. cerevisiae deletion strains, locus YNL153C, strain GIM3, active compounds read low 1.02 | S. cerevisiae deletion strains, locus YNL183C, strain NPR1, active compounds read low 0.965 | S. cerevisiae deletion strains, locus YNL209W, strain ssb2, active compounds read low 0.991 | S. cerevisiae deletion strains, locus YNL233W, strain BNI4, active compounds read low 1.03 | S. cerevisiae deletion strains, locus YNL248C, strain rpa49, active compounds read low 0.987 | S. cerevisiae deletion strains, locus YNL250W, strain rad50, active compounds read low 1.01 | S. cerevisiae deletion strains, locus YNL271C, strain bni1, active compounds read low 0.996 | S. cerevisiae deletion strains, locus YNL298W, strain CLA4, active compounds read low 0.988 | S. cerevisiae deletion strains, locus YNL307C, strain MCK1, active compounds read low 0.997 | S. cerevisiae deletion strains, locus YNL322C, strain KRE1 (second series), active compounds read low 0.985 | S. cerevisiae deletion strains, locus YNR049C, strain mso1, active compounds read low 0.99 | S. cerevisiae deletion strains, locus YNR052C, strain pop2, active compounds read low 0.995 | S. cerevisiae deletion strains, locus YOL012C, strain htz1 0.806 | S. cerevisiae deletion strains, locus YOL147C, strain pex11, active compounds read low 0.991 | S. cerevisiae deletion strains, locus YOR001W, strain rrp6, active compounds read low 0.994 | S. cerevisiae deletion strains, locus YOR061W, strain CKA2, active compounds read low 1.01 | S. cerevisiae deletion strains, locus YOR069W, strain VPS5, active compounds read low 0.993 | S. cerevisiae deletion strains, locus YOR070C, strain gyp1, active compounds read low 0.978 | S. cerevisiae deletion strains, locus YOR080W, strain dia2, active compounds read low 0.982 | S. cerevisiae deletion strains, locus YOR083W, strain WHI5, active compounds read low 1 | S. cerevisiae deletion strains, locus YOR106W, strain vam3, active compounds read low 0.997 | S. cerevisiae deletion strains, locus YOR136W, strain idh2, active compounds read low 0.978 | S. cerevisiae deletion strains, locus YOR144C, strain elg1, active compounds read low 0.996 | S. cerevisiae deletion strains, locus YOR184W, strain ser1, active compounds read low 1 | S. cerevisiae deletion strains, locus YOR231W, strain MKK1, active compounds read low 1 | S. cerevisiae deletion strains, locus YOR265W, strain rbl2, active compounds read low 1.01 | S. cerevisiae deletion strains, locus YOR270C, strain vph1, active compounds read low 1 | S. cerevisiae deletion strains, locus YOR290C, strain snf2, active compounds read low 1 | S. cerevisiae deletion strains, locus YOR316C, strain cot1, active compounds read low 0.998 | S. cerevisiae deletion strains, locus YPL051W, strain arl3, active compounds read low 1.01 | S. cerevisiae deletion strains, locus YPL078C, strain atp4, active compounds read low 0.994 | S. cerevisiae deletion strains, locus YPL106C, strain sse1, active compounds read low 0.972 | S. cerevisiae deletion strains, locus YPL240C, strain hsp82, active compounds read low 0.992 | S. cerevisiae deletion strains, locus YPL256C, strain CLN2, active compounds read low 0.997 | S. cerevisiae deletion strains, locus YPR119W, strain clb2, active compounds read low 0.989 | S. cerevisiae deletion strains, locus YPR141C, strain kar3, active compounds read low 1 | S. cerevisiae deletion strains, locus YPR163C, strain tif3, active compounds read low 0.99 | S. cerevisiae deletion strains, locus YPR167C, strain met16, active compounds read low 0.999 | S. cerevisiae deletion strains, strain wtn01, active compounds read low 0.957 | S. cerevisiae strains, strain wild type, active compounds read low 1.01
